# Measurements as given in PubChem BioAssay AID894 (National Center for Advancing Translational Sciences (NCATS), 2007).
# In all, about 150,000 compounds went through this assay and about 6,500 (4.3%) were called active. Roughly 12% stayed inconclusive and do not appear here. Many of the other results were omitted from the sample, so actives are more common in it than they were. A number with no mark means an inactive call. Calls come from the whole dose curve; as a rule, active = well fitted inhibition curve with a large enough effect (not every such curve was filed as active); inconclusive = small, poorly fitted or top-dose-only effect, or another doubt; inactive = no such curve, though single readings can be large or run the other way.
# Biological target: 15-hydroxyprostaglandin dehydrogenase [NAD(+)] (Homo sapiens) (UniProt P15428)
# Test: qHTS Assay for Inhibitors of HPGD (15-Hydroxyprostaglandin Dehydrogenase)
# Settings: purified HPGD, NADH fluorescence kinetic, PGE2 substrate; activity change, negative = inhibition: active compounds read low
# Summary of the method: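 NADH formation kinetics: reaction with 30 uM PGE2 and 1 mM NAD+ (final), 20 nM enzyme, Tris-HCl pH 8 with Tween 20, after 15 min compound preincubation at room temperature. Fluorescence change, last versus first of five reads.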
# % is set by controls: 0 for no effect and ±100 for the full control effect; potency is the fitted concentration of half-maximal effect.
# Sequence of 15-hydroxyprostaglandin dehydrogenase [NAD(+)] (Homo sapiens) (P15428 whole entry, looked up): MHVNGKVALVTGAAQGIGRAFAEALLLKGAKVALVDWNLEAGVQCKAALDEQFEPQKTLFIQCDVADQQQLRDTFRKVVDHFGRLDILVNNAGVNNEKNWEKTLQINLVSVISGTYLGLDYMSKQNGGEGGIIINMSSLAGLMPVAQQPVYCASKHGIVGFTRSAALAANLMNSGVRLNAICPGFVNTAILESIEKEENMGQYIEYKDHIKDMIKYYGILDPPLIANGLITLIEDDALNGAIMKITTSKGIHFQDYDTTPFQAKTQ
Structure (SMILES),"activity change, negative = inhibition [%]",Potency
O=C(NNC1CC(=O)N(c2cccc(Cl)c2)C1=O)c1cccnc1 (stereo not drawn),-13.5,
O=C1NC(c2ccc(-c3ccccc3[N+](=O)[O-])o2)C(C(=O)c2ccc(Cl)cc2)C(O)(C(F)(F)F)N1 (stereo not drawn),-3.47,
Cc1ccc(C(=O)N/C(=C/c2cccnc2)C(=O)O)cc1,-13.7,
CCc1ccccc1NC(=O)CN(C)C(=O)COc1ccc(C)nc1[N+](=O)[O-],-2.83,
COc1ccc(C(=O)NNC(=S)NC(=O)c2ccccc2[N+](=O)[O-])cc1,-1.33,
Cc1cccc(NC(=S)N(CCN(C)C)C(C)c2ccco2)c1 (stereo not drawn),-15.4,
CC(C)CNC(=S)Nc1ccc(F)cc1,-4.13,
CNC(=O)CN1C(=O)c2ccccc2S1(=O)=O,0.566,
Cc1cc(F)ccc1S(=O)(=O)N1CCCOC1CNC(=O)C(=O)NCCC1=CCCCC1 (stereo not drawn),-6.01,
O=C(c1ccc(CSc2ccccc2)cc1)N1CCCCCC1,,0.316 µM (active)
Cc1ccc(C(=O)N2CCN(C(=O)N3CCOCC3)CC2)cc1,3.86,
CCCCNC(=O)C1CCC(CNS(=O)(=O)c2ccc(NC(C)=O)cc2)CC1 (stereo not drawn),-26.6,
CCCc1cc(-c2n[nH]c(=S)n2CC)c2ccccc2n1,-28.5,
CCCCOc1ccc(C(=O)NCc2ccncc2)cc1,-5.73,
CCOC(=O)c1sc(NC(=O)CSc2nnc(-c3ccco3)o2)c(C(=O)OCC)c1C,-18.6,
COc1ccccc1-c1cc(C(=O)N2CCCCC2)no1,,3.55 µM (active)
COc1ccc(OCC(=O)Nc2cc(C)c(Cl)cc2OC)c([N+](=O)[O-])c1,-1.27,
CCCc1noc2c1/C(=N\O)CCC2,-17.1,
CC(=O)NS(=O)(=O)c1ccc(NC(=O)C2C3C=CC(C3)C2C(=O)O)cc1 (stereo not drawn),-3.59,
COc1ccc(COC(=O)N/N=C(\C)CC(=O)Nc2ccc(Cl)cc2)cc1,-4.69,
Cc1nnnn1/C(=C\c1ccccc1)C(=O)OCC(=O)N1CC2(C)CC1CC(C)(C)C2 (stereo not drawn),-7.09,
Cc1cc(=O)oc(C)c1C(=O)N1CCCCC1,-2.92,
N#Cc1ccsc1NC(=O)CN1CCN(S(=O)(=O)c2cc(Cl)ccc2Cl)CC1,-24.3,
CC(=O)c1cc(-c2ccccc2)n(CCC(=O)NC2CCCCCC2)c1C,-4.2,

Structure (SMILES),"activity change, negative = inhibition [%]",Potency
CC(=O)Nc1ccn(Cc2c(F)cccc2Cl)n1,-0.326,
COCCOC(=O)c1sc(=S)n(CCOC)c1N,,28.2 µM (active)
C=CCSC1=C(C#N)C(c2cc(Br)c(O)c(OC)c2)CC(=O)N1 (stereo not drawn),,17.8 µM (active)
CCCN1CNC(=S)N(CCc2ccccc2)C1,1.42,
Cc1nc2nc(SCC(=O)NCc3ccco3)nn2c(C)c1Cc1ccccc1,,22.4 µM (active)
NS(=O)(=O)c1ccc(CCNC(=O)Nc2ccc(Cl)cc2)cc1,-8.27,
Cc1ccc(N/N=C2\COC(C)(C)CC2=O)cc1,-19.3,
O=C1c2ccccc2C(O)N1Cc1ccccc1Cl (stereo not drawn),,12.6 µM (active)
CCN(CC)C(=O)c1sc(NC(=O)c2ccco2)c(C#N)c1C,-18.8,
CCOc1ccc(N2C(=O)/C(=C/c3ccc(C)o3)N(C)C2=S)cc1,-30,
C=C(C(C)=O)C(O)c1ccc([N+](=O)[O-])cc1 (stereo not drawn),-15.8,
O=C(CN1CCN(c2ccc(O)cc2)CC1)NC1CCCc2ccccc21 (stereo not drawn),-19.6,
CC(O)c1nc2ccccc2n1Cc1ccc([N+](=O)[O-])cc1 (stereo not drawn),-6.78,
C/C(=N\NC(=O)CCn1nc(C)cc1C)C(C)(C)C,-2.63,
COc1cc(/C=C2/C(=O)ON=C2C)ccc1OCc1ccccc1F,,1.58 µM (active)
Cc1ccc(CNC(=O)c2ccccc2CCc2ccccc2)cc1,-19.3,
COc1cccc(/C=N\NC(=O)C2=NNC(=O)C2C)c1O (stereo not drawn),-11.9,
Cc1nc(SCC(=O)c2ccccc2)c([N+](=O)[O-])[nH]1,-5.29,
Cc1ccc(C(=O)c2c(NC(=O)c3ccncc3)sc3c2CCCC3)cc1,-22.2,
CC(=O)Nc1cccc(/C(C)=N/NC(=O)c2c(-c3ccccc3Cl)noc2C)c1,-6.16,
Cc1ccccc1N/N=C/c1ccc(N2CCOCC2)cc1,,28.2 µM (active)
Cc1ccccc1NC(=S)N(CCCN1CCOCC1)Cc1cccs1,8.96,
O=C(Nc1ccc2c(c1)CCC2)c1cccc(S(=O)(=O)Nc2ccccc2Cl)c1,-11.7,
COc1cc(C2CC(=O)N3CN(Cc4ccccc4)CSC3=C2C#N)ccc1OCc1ccccc1 (stereo not drawn),,10 µM (active)

Structure (SMILES),"activity change, negative = inhibition [%]",Potency
CCOc1cc(CNCc2ccccn2)ccc1OCC(=O)NC(C)(C)C,-9.37,
C=CCOc1ccc(/C=N/n2cncn2)cc1OC,-24.2,
COC(=O)C1=C(C)N(C)C(=S)NC1c1ccccc1 (stereo not drawn),-10.8,
CC1(OC(=O)c2ccc(Cl)nc2)C(=O)Cc2cc(-c3ccsc3)ncc2C1=O (stereo not drawn),2.16,
CCCCOC(=O)c1ccc(NC(c2ccc(C)cc2)P(=O)(OC)OC)cc1 (stereo not drawn),-21.8,
Cc1nc2ccc(C(=O)N3CCSCC3)cc2s1,,1.58 µM (active)
CCn1c(SCC(=O)c2ccc3ccccc3c2)nnc1-c1cccs1,-18.4,
CCOC(=O)C1=NO[C@@]2(C=C(Br)C(=O)[C@H]3O[C@H]32)C1,-23,
Cc1ccc(-c2noc(-c3ccccc3C(=O)NCC3CCCO3)n2)cc1 (stereo not drawn),-6.63,
CC(CCc1ccccc1)NC(=O)c1ccc(Br)o1 (stereo not drawn),,15.8 µM (active)
S=C(NCCc1ccccc1)NCc1ccccc1Cl,-18.9,
S=C1Nc2cc(Cl)ccc2Sc2ccccc21,-14,
COc1ccc(-c2nc3c(c4c2C[C@H](c2ccccc2)OC4)CN(C(=O)C2CC2)CC3)c(C)c1,-7.07,
CCOc1ccc(Oc2nc(C)cc(OC)n2)nn1,-6.46,
COc1ccc(NC(=O)CSc2nc(NS(=O)(=O)c3ccc(C)cc3)cc(=O)[nH]2)cc1,-10.9,
Cn1cccc1C(=O)Nc1nccs1,,31.6 µM (active)
COc1ccc(C/C(C)=N/NC(=O)c2ccncc2)cc1,-13.4,
CC(C)=C(NC(=O)c1ccccc1)C(=O)N/N=C(\C)c1ccccc1O,-7.72,
CCOC(=O)CSc1nc2c(c(=O)n(C)c(=O)n2C)n1Cc1ccccc1F,-4.76,
O=C(NNC(=S)NCc1ccccc1)c1ccc(OC(F)F)cc1,-6.63,
CCOc1ccc(NC(=O)COc2ccc(C(=O)NC3CCCc4ccccc43)cc2OC)cc1 (stereo not drawn),-12.8,
COc1ccc(N2C(=O)C(CC(=O)Nc3ccc(F)cc3)N(CCc3cccs3)C2=O)cc1 (stereo not drawn),-5.46,
O=C(Nc1ccccc1)c1ccc2c(c1)OCO2,-29.6,
O=C(NC1CC1)c1ccc2c(c1)NC(=O)c1ccccc1S2,,20 µM (active)

Structure (SMILES),"activity change, negative = inhibition [%]",Potency
Cn1ncc(Br)c1C(=O)NCc1cccs1,,15.8 µM (active)
Cc1cc(C)n(C(=O)CCNC(=O)c2ccccc2Cl)n1,,15.8 µM (active)
Cc1ccc(S(=O)(=O)N2CCC(N3CCCCCC3)CC2)cc1,-7.84,
O=C(Nc1ccccc1)c1cccnc1Nc1ccccc1,-10.1,
COc1ccc(C)cc1NC(=O)CSc1ccc(Cl)cc1,-13.4,
CC(NC(=O)CCC(=O)N1CCN(S(=O)(=O)c2ccc(Cl)cc2)CC1)c1ccccc1 (stereo not drawn),-5.29,
COc1ccc(OCc2ccc(-c3nc4ccccc4c(=O)n3N)o2)cc1,-2.6,
Cc1sc2nc(SCC(N)=O)n(C)c(=O)c2c1C,-0.652,
Clc1ccccc1CSc1nnc(-c2ccco2)c(-c2ccco2)n1,,12.6 µM (active)
O=C(c1cccs1)n1nc(NCc2ccccc2)nc1NCc1ccccc1,-18.3,
CCCCS(=O)(=O)N1C2=NC(C(=O)OC)=C(C(=O)OC)[C@@H]3N(Cc4ccccc4)c4ccccc4[C@]23C[C@H]1C(=O)OC,-6.02,
CC(Cc1cccs1)NC(=O)NC1CCCCC1 (stereo not drawn),-17.9,
COc1ccc(CCN(C(=O)COc2ccccc2)c2nc(-c3ccccc3)cs2)cc1OC,-5.33,
COC(=O)c1cccc(NC(=O)CSc2nc(C)cc(=O)[nH]2)c1,,20 µM (active)
Cc1ccc(S(=O)(=O)N2CCCC2C(=O)OCc2nc3sc(C)c(C)c3c(=O)[nH]2)cc1 (stereo not drawn),-20.7,
Cc1cccc(N2Cc3ccccc3C2=NC(=O)c2ccc(Cl)nc2)c1,-15.5,
CCOC(=O)c1c(NC(=O)c2ccc(N3CCOCC3)c([N+](=O)[O-])c2)sc(C)c1C,-7.82,
Cc1cc(C)c(C#N)c(SCS(=O)c2ccc(C(C)(C)C)cc2)n1 (stereo not drawn),,15.8 µM (active)
O=C(OCC(=O)c1cccs1)C1=COCCO1,-17.4,
CCOc1cc(C(=S)N2CCOCC2)ccc1O,,12.6 µM (active)
COc1ccc(CC(=O)Nc2ccc(C(=O)NC(C)(C)C)cc2)cc1,-10.9,
